Measurements taken from PubChem BioAssay (NCATS).
Inconclusive results are not listed. Unmarked numbers belong to inactive results. Active and inactive are the calls of the source. Calls come from the whole dose curve; as a rule, active = well fitted inhibition curve with a large enough effect; inconclusive = small, poorly fitted or top-dose-only effect; inactive = no such curve, though single readings can be large or run the other way.

molecular target: Rap guanine nucleotide exchange factor 3 (Homo sapiens) (UniProt O95398); assay: Confirmatory qHTS for antagonist of cAMP-regulated guanine nucleotide exchange factor 3 (EPAC1) (AID 1645880); conditions: EPAC1 Rap1B-BODIPY-GDP exchange, fluorescence; series mostly up to 115 µM; activity, negative = inhibition: at the top concentration; note: nearly all actives have a fitted effect of over 55% in size;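 for activity, negative = inhibition: plate controls were DMSO only for no effect and full effect of the ATA control for full effect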
Method in brief: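 Released BODIPY-GDP fluoresces less than Rap1-bound BODIPY-GDP; the signal is followed at 480/540 nm at 5-min intervals over 30 min, after 5 min at room temperature. Reactions contain 100 nM EPAC1, 250 nM RAP1B-BODIPY-GDP and 50 uM GDP; results are normalized to ATA and DMSO.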
Potency is the fitted concentration of half-maximal effect.

Chain of Rap guanine nucleotide exchange factor 3 (Homo sapiens) (O95398 whole entry, looked up): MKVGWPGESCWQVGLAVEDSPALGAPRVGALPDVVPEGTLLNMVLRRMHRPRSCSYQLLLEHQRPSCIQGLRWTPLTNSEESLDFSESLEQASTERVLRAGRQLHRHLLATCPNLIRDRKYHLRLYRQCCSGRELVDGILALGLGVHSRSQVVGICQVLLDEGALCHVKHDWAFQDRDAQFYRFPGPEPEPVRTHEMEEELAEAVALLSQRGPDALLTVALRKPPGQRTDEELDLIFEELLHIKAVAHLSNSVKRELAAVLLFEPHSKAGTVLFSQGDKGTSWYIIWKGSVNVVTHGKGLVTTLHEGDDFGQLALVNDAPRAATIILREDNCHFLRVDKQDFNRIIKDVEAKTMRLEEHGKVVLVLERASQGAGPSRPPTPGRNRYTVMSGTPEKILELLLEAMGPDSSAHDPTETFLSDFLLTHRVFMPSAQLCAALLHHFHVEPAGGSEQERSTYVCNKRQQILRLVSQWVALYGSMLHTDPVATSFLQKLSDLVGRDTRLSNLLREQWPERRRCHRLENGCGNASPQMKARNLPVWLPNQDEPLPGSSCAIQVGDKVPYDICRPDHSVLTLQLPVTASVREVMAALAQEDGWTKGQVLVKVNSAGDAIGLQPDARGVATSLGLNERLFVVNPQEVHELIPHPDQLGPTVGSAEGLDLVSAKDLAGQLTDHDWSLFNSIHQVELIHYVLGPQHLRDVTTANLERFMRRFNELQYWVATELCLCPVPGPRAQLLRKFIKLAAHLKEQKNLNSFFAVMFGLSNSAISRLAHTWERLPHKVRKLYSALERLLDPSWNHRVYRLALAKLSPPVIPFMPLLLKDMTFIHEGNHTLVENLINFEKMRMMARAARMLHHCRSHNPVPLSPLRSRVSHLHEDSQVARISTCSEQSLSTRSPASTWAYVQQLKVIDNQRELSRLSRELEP

With `Cc1nn(CCc2nn[nH]n2)c2nc(-c3ccc(C4CCCCC4)cc3)cc(C(F)(F)F)c12` the Potency was 21.3 µM (active).
`O=C(NS(=O)(=O)c1ccc2ccc(S(=O)(=O)NCCSc3ccccc3)cc2c1)c1cccc2ccccc12` was tested, and the Potency was 42.6 µM (active).
For `Cc1ccc(S(=O)(=O)/N=C2\C=C(Nc3cccc(C(=O)O)c3)C(=O)c3ccccc32)c(C)c1`, the Potency was 26.9 µM (active).
`CS/C(N)=N/N=C/c1c(O)ccc2ccccc12` was tested, and the Potency was 21.3 µM (active).

First: CCOC(=O)C1CCCN(C(=O)C(C)(C)Oc2ccc(Cl)cc2)C1 (stereo unspecified)
Second: O=C(CNC(=O)c1sc2ccccc2c1Cl)Nc1ccccc1F
The “activity, negative = inhibition” value of the first is lower: -24.5% for the first, -3.37% for the second.

Compared with `CCOc1c(OC)cccc1C1CC(=O)Nc2cc3c(cc21)OCCO3` (stereo unspecified), `COc1ccccc1Oc1ccnc2cc(Cl)ccc12` is higher in “activity, negative = inhibition” value: -19.7% for the first, -16.5% for the second.

Going from `CC(=O)c1c(C(C)=O)c(C)n(-c2nc(-c3ccccc3)c(C)s2)c1C` to `CC(C)CNC(=O)c1c(-c2ccccc2)c(-c2ccccc2)nn(C)c1=O`, the “activity, negative = inhibition” value falls from -18.9% to -28.7%.

Going from `O=C1CSC2(C(=O)N(Cc3cccc(C(F)(F)F)c3)c3ccccc32)N1c1ccc(F)c(F)c1` (stereo unspecified) to `COc1ccc(C2c3c(ncn(CCCO)c3=N)Oc3ccc4ccccc4c32)cc1` (stereo unspecified), the “activity, negative = inhibition” value rises from -56.4% to -18.8%.

First: O=[N+]([O-])c1ccc(Cc2ccccn2)c([N+](=O)[O-])c1
Second: OCC[n+]1ccc(/C=C/c2c[nH]c3ccccc23)cc1
The “activity, negative = inhibition” value of the first is lower: -18.3% for the first, 60.5% for the second.

Going from `CC1(C(=O)O)CCC2(C)CCC3(C)C(=CC(=O)C4C5(C)CCC(=O)C(C)(C)C5CCC43C)C2C1` (stereo unspecified) to `C[C@@H](c1ccccc1)N1Cc2ccccc2Oc2cc(Br)ccc2S1(=O)=O`, the “activity, negative = inhibition” value falls from -18% to -29.7%.
